This note sets out measurements from PubChem BioAssay (NCATS).

Values joined by “and” are separate entries in the source; they are usually repeats but may differ in a detail not shown here. Equal entries are not always repeated. Results filed as inconclusive are left out. Active and inactive are the calls of the source. Calls come from the whole dose curve.

Chain of Vitamin D3 receptor (Homo sapiens) (P11473 whole entry, looked up): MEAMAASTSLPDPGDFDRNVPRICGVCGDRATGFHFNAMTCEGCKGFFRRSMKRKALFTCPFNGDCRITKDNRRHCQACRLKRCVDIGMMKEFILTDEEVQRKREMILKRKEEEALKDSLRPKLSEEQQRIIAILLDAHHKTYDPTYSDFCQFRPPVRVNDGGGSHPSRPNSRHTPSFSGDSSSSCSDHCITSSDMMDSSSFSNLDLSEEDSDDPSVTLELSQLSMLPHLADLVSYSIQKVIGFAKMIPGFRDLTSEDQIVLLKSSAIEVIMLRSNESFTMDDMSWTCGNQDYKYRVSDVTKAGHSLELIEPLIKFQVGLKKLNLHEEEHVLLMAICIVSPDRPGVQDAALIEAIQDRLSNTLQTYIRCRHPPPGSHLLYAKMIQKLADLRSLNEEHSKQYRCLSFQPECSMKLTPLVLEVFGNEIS

One test concerns the target Vitamin D3 receptor (Homo sapiens) (UniProt P11473). Description: qHTS assay for small molecule agonists of vitamin D receptor signaling (AID 588543).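 Note: 0% = DMSO basal and 100% = reference agonist control.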 Particulars: HEK293T VDR-UAS-bla, beta-lactamase ratio, 16 h; series mostly up to 76.8 µM; activation: at the top concentration. The procedure, abridged:
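Agonist-mode beta-lactamase reporter: HEK293T VDR-UAS-bla cells in charcoal-stripped 2% FBS, compound series 16 h 37 C, CCF4 2 h RT. EC50 from Hill fit, scaled against DMSO and 50 nM calcitriol control.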
`CCC/C=N/O`: the “activation” value is 5.39% (inactive). For `Cc1cnc[nH]1`, the “activation” value was -0.208% (inactive).

`CN(C)N=O`: the “activation” value was 0.292% (inactive).

`COc1c(C(C)(C)C)cc([N+](=O)[O-])c(C)c1[N+](=O)[O-]`: the “activation” value was 2.83% (inactive). `C=C(Cl)CCl`: the “activation” value was -0.884% (inactive). Turning to `ClCCOCOCCCl`, the “activation” value is 1.31% (inactive). In the case of `CC12CC1(C)C(=O)N(c1cc(Cl)cc(Cl)c1)C2=O` (stereo unspecified), the outcome was inactive.

`CC(C)(Cl)[N+](=O)[O-]`: the “activation” value was -1.85% (inactive). In the case of `Cl/C=C/Cl`, the “activation” value is 0.946% (inactive).

For `CCCCOCC1CO1` (stereo unspecified), the “activation” value was 0.931% (inactive). Consider `O=C(O)c1cccc(Cl)c1`, for which the “activation” value was 2.53% (inactive). `C1CC2OC2CC1C1CO1` (stereo unspecified): the outcome was inactive. As for `Brc1cccc(-c2ccccc2)c1`, the “activation” value is 2.5% (inactive). As for `Oc1c(Cl)cccc1Cl`, the “activation” value was -1.16% (inactive). Consider `CCNCC`, for which the “activation” value was 0.331% (inactive). Consider `Cl/C=C\Cl`, for which the “activation” value is 5.78% (inactive). Take `c1ccc2c(c1)CCNC2`: the “activation” value was -0.494% (inactive). Turning to `CCBr`, the “activation” value is -1.02% (inactive). For `O=[N+]([O-])c1ccc(Cl)c(Cl)c1Cl`, the “activation” value was 7.92% (inactive).

`N#CCCC#N`: the “activation” value was -2.66% (inactive). With `Cc1ccccc1[N+](=O)[O-]`, the “activation” value is 1.05% (inactive).

For the compound `OCCBr`, the “activation” value is -1.97% (inactive). For the compound `C=CC(=O)OCCN(C)C`, the “activation” value was -0.389% (inactive). `CC(C)(C)C(O)(CCc1ccc(Cl)cc1)Cn1cncn1` (stereo unspecified): the outcome was inactive.

For `N#CCCCCC#N`, the “activation” value was 0.154% (inactive). As for `c1ccc(C2CO2)cc1` (stereo unspecified), the “activation” value was -0.576% (inactive).

As for `CCCCCC[N+](=O)[O-]`, the “activation” value was 0.115% (inactive). With `OCC(Cl)CCl` (stereo unspecified), the “activation” value was 4.2% (inactive). Turning to `COc1ccc(C=O)cc1`, the “activation” value is 1.49% (inactive). Still for that read-out and setting: with `Nc1ccc(Cl)c(Cl)c1` the figure was -0.991% (inactive); with `CC(=O)CCC(C)=O`, -1.04% (inactive). On to `C=CC(=O)OCC(CC)CCCC` (stereo unspecified), for which the result was inactive.

Regarding `CC(C#N)CCC#N` (stereo unspecified), the “activation” value is 0.7% (inactive).

Test system in another test: not listed separately
The test can be described thus: qHTS assay for small molecule agonists of retinoid X receptor alpha signaling (AID 588544). The conditions noted are these: HEK293T RXRa-UAS-bla, beta-lactamase reporter, 18 h; 530 nm emission. For orientation: qHTS replaces the single test concentration by a dilution series.
On to `Oc1cccc(Cl)c1Cl`, for which the max response is -10%.

As for `CCC/C=N/O`, the max response was -21.6%.

Consider `Cc1cnc[nH]1`, for which the max response stood at 2.59%. The same measure, in the same setting: in the case of `CN(C)N=O` it was -8.99%. As to `COc1c(C(C)(C)C)cc([N+](=O)[O-])c(C)c1[N+](=O)[O-]`, the max response is -3.49%. As for `C=C(Cl)CCl`, the max response is -8.31%.

As to `ClCCOCOCCCl`, the max response was -19.5%. `CC12CC1(C)C(=O)N(c1cc(Cl)cc(Cl)c1)C2=O` (stereo unspecified): the max response is -5.02% and -2.83%. Take `CC(C)(Cl)[N+](=O)[O-]`: the max response was -3.38%. As for `Cl/C=C/Cl`, the max response was 1.12%. With `CCCCOCC1CO1` (stereo unspecified), the max response was 5.09%.

Regarding `O=C(O)c1cccc(Cl)c1`, the max response is -9.83%.

As to `C1CC2OC2CC1C1CO1` (stereo unspecified), the max response was -2.62%. On to `Brc1cccc(-c2ccccc2)c1`, for which the max response is -12%. On to `Oc1c(Cl)cccc1Cl`, for which the max response is 9.22%. For `ClCCOCCCl`, the max response came to 0.666%. In the case of `CCNCC`, the max response was -7.47%. For the compound `CC(C)C#N`, the max response is -7.08%.

As for `Cl/C=C\Cl`, the max response is -20.4%. Regarding `c1ccc2c(c1)CCNC2`, the max response was -9.85%.

`CCBr`: the max response was -3.72%. As to `O=[N+]([O-])c1ccc(Cl)c(Cl)c1Cl`, the max response is 3.54%. For the compound `N#CCCC#N`, the max response is -20.2%. As for `Cc1ccccc1[N+](=O)[O-]`, the max response was -2.95%. Take `OCCBr`: the max response was found to be 1.51%. For the compound `C=CC(=O)OCCN(C)C`, the max response was -14.1%. Regarding `CC(C)(C)C(O)(CCc1ccc(Cl)cc1)Cn1cncn1` (stereo unspecified), the max response is -9.24% and 6.75%.

Turning to `N#CCCCCC#N`, the max response is 10.4%. Regarding `CN=C=O`, the max response is -13%. Same read-out and setting: with `c1ccc(C2CO2)cc1` (stereo unspecified) the figure was -3.27%; with `CCCCCC[N+](=O)[O-]`, -16.5%; with `OCC(Cl)CCl` (stereo unspecified), -11.4%. In the case of `COc1ccc(C=O)cc1`, the max response was -0.469%. In the case of `Nc1ccc(Cl)c(Cl)c1`, the max response was 3.91%. On the same count and under the same terms, with `CC(=O)[O-].CC(=O)[O-].CC(=O)[O-].[Cr+3]` the figure was -6.52%; with `CC(=O)CCC(C)=O`, 0.0938%. Same read-out and setting: with `C=CC(=O)OCC(CC)CCCC` (stereo unspecified) the figure was -3.1% and -13.3%. Turning to `CC(C#N)CCC#N` (stereo unspecified), the max response was -11.4%.
